High-throughput results from PubChem.
RT RNaseH block – inhibitors of HIV-1 reverse transcriptase RNase H | P04585 | RT-RNase H RNA/DNA duplex cleavage, fluorescence | inhibition, % at 10 µM | 65,000 compounds, 1.9% hits; in the data active = inhibition above about 50%
RmlC RmlD mix – mixture blocks RmlC and RmlD coupled enzyme activity. RmlC/RmlD coupled enzyme inhibition, 384-well mixture HTS. 110,000 compounds, 0.39% hits. inhibition, % at 5.5 µM; in the data active = inhibition above about 30%, passing the limit was not always enough
Numbers without * were called inactive. The sample as a whole holds a higher share of hits than the screen did.

`Cc1cccc(CSc2nnc(-c3ccccn3)n2N)c1` gave RT RNaseH block 52* and RmlC RmlD mix -10.
`NS(=O)(=O)c1ccc(N=Cc2c(O)n(C3CCCCC3)c(=O)n(C3CCCCC3)c2=O)cc1` gave RT RNaseH block 52*.
For CCn1c(SCC(=O)Nc2ccc(NC(=O)c3ccco3)c(OC)c2)nc2ccccc2c1=O the results were RT RNaseH block 21 and RmlC RmlD mix 95*.
C=CCc1c(C)c(C#N)c2nc3ccccc3n2c1N1CCN(C)CC1 was read as RT RNaseH block -8.
`CCOC(=O)Cn1nc(C)n(-c2ccc(C(C)(C)C)cc2)c1=O` gave RmlC RmlD mix -7.
`CCOC(=O)C1=C(N)OC2=C(C(=O)CC(C)(C)C2)C1c1ccco1` (stereo not drawn) gave RT RNaseH block -5 and RmlC RmlD mix -3.
For Cc1ccc(S(=O)(=O)C/N=C(/NC(=S)N(c2ccccc2)c2ccccc2)c2ccccc2)cc1 the results were RmlC RmlD mix -11.
`CC1CCN(CCCNC(=O)c2coc3nc4ccccc4nc23)CC1` gave RT RNaseH block 5 and RmlC RmlD mix 19.
`Cc1oc(/N=C/c2c(O)ccc3ccccc23)c(C#N)c1C` gave RT RNaseH block 73*.
For CCOC(=O)Nc1ccc(S(=O)(=O)Nc2cc(C)nc(C)n2)cc1 the results were RmlC RmlD mix 7.
For Brc1ccc2[nH]c3nc(SCCN4CCOCC4)nnc3c2c1 the results were RT RNaseH block 3.
`CN(c1cccc(Cl)c1)S(=O)(=O)c1cccc(C(=O)NC2=NCCS2)c1` gave RmlC RmlD mix -13.
CCOC(=O)N1CCC(NC(=O)c2cnn3c(C(F)(F)F)cc(-c4cccc(OC)c4)nc23)CC1 was read as RT RNaseH block 16 and RmlC RmlD mix 121*.
Screening COc1ccc(N2C(=O)C(Cl)=C(N3CCCC(C)C3)C2=O)cc1 (stereo not drawn) returned RmlC RmlD mix -10.
Oc1ccccc1C(=S)N1CCCCCC1 was read as RT RNaseH block 38 and RmlC RmlD mix 4.
`Cc1cccc(-c2nc(CN3CCCC(C(=O)NC4CCCCCC4)C3)c(C)o2)c1` (stereo not drawn) gave RT RNaseH block 6 and RmlC RmlD mix 3.
`CC(=O)N=c1sc(S(N)(=O)=O)nn1C` gave RT RNaseH block 67* and RmlC RmlD mix -15.
Screening CCOC(=O)c1c(N)sc2c1CCSC2 returned RmlC RmlD mix -19.
For N#Cc1nc(-c2cccs2)oc1NCc1ccccc1 the results were RT RNaseH block -29 and RmlC RmlD mix 47.
`Oc1ccccc1C(=S)N1CCCCC1` gave RT RNaseH block 53* and RmlC RmlD mix -2.
`N#CC1=C2SCN(Cc3ccccc3)CN2C(=O)CC1c1cccs1` (stereo not drawn) gave RT RNaseH block 65* and RmlC RmlD mix 3.
`O=C1CC(N2CCC(O)(c3ccc(Cl)cc3)CC2)C(=O)N1Cc1ccc(N2CCCC2=O)cc1` (stereo not drawn) gave RT RNaseH block 8 and RmlC RmlD mix 6.
`COc1ccc(C2CC(=O)N3CN(c4ccccc4F)CSC3=C2C#N)cc1OC` (stereo not drawn) gave RT RNaseH block 59* and RmlC RmlD mix -3.
For O=C(Cn1c(=O)n(CCCC(=O)NC2CCCC2)c(=O)c2ccccc21)NCCC1=CCCCC1 the results were RT RNaseH block 20 and RmlC RmlD mix -8.
COc1ccc(CCNC(=O)COc2ccc(S(=O)(=O)NC3CCCCC3)cc2Cl)cc1 was read as RmlC RmlD mix -7.
Screening CCc1nnc(NC(=O)C2Cc3ccccc3CN2S(=O)(=O)c2cccs2)s1 (stereo not drawn) returned RT RNaseH block 50* and RmlC RmlD mix 0.
CC1(C)C(=O)C2(CCCC2)C(=O)OC1c1ccco1 (stereo not drawn) was read as RT RNaseH block -4 and RmlC RmlD mix 14.
Screening Cc1ccc(NC(=O)NNc2cccc(Cl)n2)cc1 returned RmlC RmlD mix 1.
`Cn1c(=O)n(C)c2cc(S(=O)(=O)N3CCOCC3)ccc21` gave RT RNaseH block -6 and RmlC RmlD mix 3.
For CC1=Nn2c(nnc2-c2n[nH]c3c2CCC3)SC1 the results were RT RNaseH block -5 and RmlC RmlD mix -46.
CCCCn1c(SCC(=O)Nc2cc(NC(=O)c3ccco3)ccc2C)nc2ccccc2c1=O was read as RT RNaseH block 55* and RmlC RmlD mix 8.
Cc1ccnc(NC(=O)CN(C)S(=O)(=O)c2cccc3nsnc23)c1 was read as RT RNaseH block -34 and RmlC RmlD mix -9.
Screening Cc1nn(C(=O)c2cccs2)c(C)c1CN1C(=O)c2ccccc2C1=O returned RT RNaseH block 64* and RmlC RmlD mix -6.
For COC(=O)C1=C(C(=O)OC)[C@@H]2Nc3ccccc3[C@@]23C[C@@H](C(=O)OC)N(C(=O)C2CCC2)C3=N1 the results were RmlC RmlD mix 0.
Screening CCOC(=O)Cc1csc(NC(=O)c2cccc(N3C(=O)CCC3=O)c2)n1 returned RT RNaseH block -17 and RmlC RmlD mix 7.
Screening CCCc1nnc(NC(=O)c2c(O)c3cccc4c3n(c2=O)CCC4)s1 returned RT RNaseH block 72* and RmlC RmlD mix 10.
